Results on 68 molecules are retold here after PubChem BioAssay AID372 (MTDP, 2006).

A word on the inhibition: it is how much of the control response was suppressed.

Out of some 100,000 compounds screened, about 770 (0.77%) were called active. Many of the other results were omitted from the sample, so actives are more common in it than they were. A number with no mark means an inactive call. Cut-off read from the data, not from the text of the source: active = inhibition above about 50%; inactive = the rest.

In this experiment the target is Gag-Pol polyprotein (Human immunodeficiency virus type 1 group M subtype B (isolate HXB2)) (UniProt P04585). In words: RNase H inhibition, HIV 1 Gag Pol polyprotein, FRET biochemical assay, screening (AID 372). The settings on record: HIV-1 RT RNase H, FRET RNA/DNA substrate fluorescence; at 10 µM; stronger effect = higher value.
Turning to `O=C1C2C3C=CC(C3)C2C(=O)N1c1cccc2cccnc12` (stereo not drawn), the inhibition is 5%.
The figure for `O=C(/C=C/c1cccs1)c1ccc(C(=O)/C=C/c2cccs2)cc1` is 13%; for `CCN1C(=O)/C(=C\c2ccc(O)c(OC)c2)SC1=S` it is 36%.
Take `Cc1oc(C(=O)O)cc1CSc1nc2ccccc2[nH]1`: the inhibition is 5%.
As for `Cc1ccc(S(=O)(=O)Nc2ccccn2)cc1C`, the inhibition is 0%.
For `COc1cc(Br)c(CNc2cccc(C)c2)cc1OC`, the inhibition is 22%.
Regarding `Oc1c(Cl)cc(Cl)cc1C=Nc1ccc(-c2nc3ccccc3[nH]2)cc1`, the inhibition was 0%.
The same measure for `Cc1cc(Br)cc(C)c1NC(=O)c1cccnc1`: 2%; for `O=C1CCCC2=C1C(c1ccccc1Cl)Nc1ccc(C(=O)c3ccccc3)cc1N2` (stereo not drawn): 1%; for `Cc1ccc(N2NC(=O)/C(=C/c3ccc(O)cc3)C2=O)cc1C`: 13%.
On to `CCOc1ccccc1OCCOCCOc1c(C)cc(C)cc1Cl`, for which the inhibition is 33%.
The same measure for `CCCOC(=O)c1ccc(NC(=O)c2cccc([N+](=O)[O-])c2)cc1`: 17%; for `CCCCCCCNC1CC(=O)N(c2ccc(OCCC)cc2)C1=O` (stereo not drawn): 6%.
The same measure for `O=C(Nc1sc2c(c1C(=O)Nc1ccccc1)CCCCC2)c1ccc([N+](=O)[O-])cc1`: 27%.
On to `Cc1ccc2oc(-c3cccc(NC(=O)c4cccc([N+](=O)[O-])c4)c3)nc2c1`, for which the inhibition is 0%.
The same measure for `CC(=O)Nc1ccc2nn(-c3ccc(F)cc3)nc2c1`: 4%; for `Cc1cccc(N2C(=O)/C(=C/C=C/c3ccco3)C(=O)NC2=S)c1`: 11%; for `CCCCNCCCCOc1ccccc1C(C)(C)C`: 8%.
As for `Cc1ccc(/C=C2\SC(=S)N(CCC(=O)Nc3cc([N+](=O)[O-])ccc3O)C2=O)cc1`, the inhibition is 0%.
The same measure for `CC1=C(C(=O)OC2CCCCCC2)C(c2ccccc2I)NC(=O)N1C` (stereo not drawn): 52% (active).
The figure for `Cc1cccc(C)c1NC(=O)c1ccc(N(C)S(=O)(=O)c2ccccc2)cc1` is 57% (active).
The figure for `Cc1cc(C)c2oc(-c3ccc(C)c(NC(=O)COc4ccccc4C)c3)nc2c1` is 55% (active).
As to `Cc1cc(C)c2oc(-c3ccc(C)c(NC(=O)c4cccs4)c3)nc2c1`, the inhibition is 15%.
Turning to `COc1cc(/C=N/n2cnnc2)ccc1OCCSc1ccc(C)cc1`, the inhibition was 15%.
For `COc1ccc(-c2cc(C(=O)Nc3cccc(Cl)c3)c3ccccc3n2)cc1OC`, the inhibition is 14%.
Take `O=c1/c(=C/c2ccc(-c3ccccc3)o2)sc2nc3ccccc3n12`: the inhibition is 9%.
The same measure for `O=C(N/N=C/c1ccc(-c2ccc(Cl)cc2Cl)o1)c1ccccc1`: 15%.
The figure for `COc1cccc(/C=N/N2CCN(Cc3cccc4ccccc34)CC2)c1O` is 8%.
In the case of `NC(=O)c1c(NC(=O)c2ccc(S(=O)(=O)N3CCCCC3)cc2)sc2c1CCCC2`, the inhibition was 53% (active).
The figure for `COc1ccc2oc(=O)c(-c3csc(Nc4ccc(Cl)cc4)n3)cc2c1` is 57% (active); for `O=C(NC1CCCCC1)c1cccc(C(F)(F)F)c1` it is 11%; for `Cc1ccc(S(=O)(=O)/N=C2/C=C(N3CCOCC3)C(=O)c3ccccc32)cc1` it is 5%.
For the molecule `COc1cc(Br)cc2c1OC1(C=C2)c2ccccc2-c2ccccc2N1C` (stereo not drawn), the inhibition was 50% (active).
In the case of `Cc1ccc(C(=O)CSc2nc(N)c(C#N)c(-c3ccc(O)cc3)c2C#N)cc1`, the inhibition is 47%.
The figure for `COc1nc(Nc2ccccc2)nc(NC(C)(C)C)n1` is 7%; for `Cc1ccccc1CNC(=O)c1ccc(N(C)S(=O)(=O)c2ccccc2)cc1` it is 0%.
As for `O=c1c(-c2ccccc2Cl)coc2cc(O)ccc12`, the inhibition is 19%.
With `Oc1ccc(C=Nc2ccc(Cl)c(Cl)c2)cc1O`, the inhibition is 17%.
For the molecule `COc1cc(C2/C(=C(\O)c3ccc(C)cc3)C(=O)C(=O)N2CCCC(=O)O)ccc1O` (stereo not drawn), the inhibition is 0%.
As to `CCOC(=O)C1=C(C)N=c2s/c(=C\c3ccc(-c4cc(C)c(C)c([N+](=O)[O-])c4)o3)c(=O)n2C1c1cc(OC)ccc1OC` (stereo not drawn), the inhibition is 13%.
As to `COc1ccc(C(=O)Nc2ccc(NC(=O)c3cc4ccccc4o3)c(OC)c2)cc1Br`, the inhibition was 6%.
The figure for `Cc1cccc(C=Nn2c(-c3ccccc3)n[nH]c2=S)c1` is 22%; for `CCCC(=O)N1c2c(C)cccc2C(Nc2ccccc2C)CC1C` (stereo not drawn) it is 12%.
Turning to `COc1cc(/C=C2\SC(=S)N(c3cccc(Cl)c3)C2=O)ccc1O`, the inhibition is 38%.
The same measure for `O=c1c2c3c(sc2ncn1/N=C/c1ccc(Br)o1)CCCC3`: 25%; for `Cc1cc(Cl)ccc1OC(=O)c1ccc(Br)cc1`: 34%; for `CC(=O)Oc1ccc(C(=O)Nc2cccc(C(=O)O)c2C)cc1`: 55% (active).
In the case of `COc1ccc(/C(C)=N/OCC(=O)N2CCN(C(c3ccccc3)c3ccccc3)CC2)cc1OC`, the inhibition was 51% (active).
In the case of `O=C1NC(=O)N(Cc2ccccc2)C(=O)/C1=C/c1ccc(-c2cccc([N+](=O)[O-])c2)o1`, the inhibition was 38%.
The same measure for `O=C(Nc1ccc(S(=O)(=O)Nc2ncccn2)cc1)c1cccnc1`: 8%; for `Cc1ccc(/C(O)=C/c2nc3ccccc3oc2=O)o1`: 54% (active); for `Cc1ccc(-n2nc3cc(C)c(NC(=O)/C=C/c4cccc([N+](=O)[O-])c4)cc3n2)cc1`: 12%.
The figure for `Cc1ccc(-n2c(C)cc(/C=C(/C#N)C(=O)Nc3ccc(Cl)cc3)c2C)cc1C` is 8%.
Consider `Cc1ccc2nc(-c3ccc(NC(=S)NC(=O)c4ccccc4)cc3)oc2c1`, for which the inhibition was 58% (active).
The figure for `Cc1cc(Br)ccc1N1C(=O)c2ccc(-c3nc4ccccc4c(=O)o3)cc2C1=O` is 59% (active).
The figure for `O=C(COc1ccccc1Cl)Nc1cccc(NC(=O)c2cccc(Cl)c2)c1` is 38%.
With `COc1ccc(C2CC(=O)C3=C(C2)NC(C)=C(C(=O)OCc2ccccc2)C3c2cc(OC)c(OC)c(OC)c2)cc1` (stereo not drawn), the inhibition is 10%.
Turning to `COc1ccc(C2(CNS(=O)(=O)c3ccccc3)CCCC2)cc1OC`, the inhibition is 0%.
The figure for `Cc1ccc(N(Cc2ccc(C(=O)N/N=C/c3ccc(OC4CSC4)cc3)cc2)S(C)(=O)=O)cc1C` is 56% (active).
As for `CCOC(=O)C(CCCCCOc1ccccc1C(C)(C)C)C(=O)OCC`, the inhibition was 20%.
The figure for `COc1cc(C(=O)NN2C(=O)/C(=C/c3ccccc3)SC2=S)ccc1O` is 4%; for `Cc1cccc(N2C(=O)NC(=O)/C(=C\C=C\c3ccccc3[N+](=O)[O-])C2=O)c1` it is 24%; for `O=C(NC(=S)Nc1ccc(-c2nc3ncccc3o2)cc1)c1cccc(F)c1` it is 32%.
The figure for `CC(=O)N(C1=C(Cl)C(=O)c2ccccc2C1=O)c1ccc(Br)cc1` is 69% (active).
For `Cc1nn(C)c(C)c1Sc1ccc(Br)cc1`, the inhibition was 37%.
The figure for `O=c1[nH]c(=S)n(-c2ccccc2)c(O)c1/C=C1\C=Nc2ccccc21` is 56% (active).
The figure for `CCOC(=O)C1=c2s/c(=C\c3ccc(O)c(OCC)c3)c(=O)n2C(N)=C(C#N)C1c1ccc(O)c(OCC)c1` (stereo not drawn) is 4%.
The figure for `COc1cc(CN2CCN(C3CCCC(C)C3)CC2)cc(OC)c1OC` (stereo not drawn) is 7%.
